These results are taken from PubChem BioAssay AID2355 (The Scripps Research Institute Molecular Screening Center, 2010).

Some of the results follow. Active and inactive are the calls of the source. Cut-off read from the data, not from the text of the source: active = inhibition above about 16%; inactive = the rest.

This experiment deals with Serine/threonine-protein phosphatase PP1-alpha catalytic subunit (Homo sapiens) (UniProt P62136). As to the kind of experiment: PP1 phosphatase inhibitors, counter-screen for PP5 inhibitor project, biochemical, fluorescence, triplicate (AID 2355). The following applies: PP1 enzyme, fluorescent phosphatase substrate; at 6.7 µM; stronger effect = higher value. On the technique in general: The purpose of a counterscreen is to sort out artefacts and off-target activity.
Serine/threonine-protein phosphatase PP1-alpha catalytic subunit (Homo sapiens), sequence (P62136 whole entry, looked up): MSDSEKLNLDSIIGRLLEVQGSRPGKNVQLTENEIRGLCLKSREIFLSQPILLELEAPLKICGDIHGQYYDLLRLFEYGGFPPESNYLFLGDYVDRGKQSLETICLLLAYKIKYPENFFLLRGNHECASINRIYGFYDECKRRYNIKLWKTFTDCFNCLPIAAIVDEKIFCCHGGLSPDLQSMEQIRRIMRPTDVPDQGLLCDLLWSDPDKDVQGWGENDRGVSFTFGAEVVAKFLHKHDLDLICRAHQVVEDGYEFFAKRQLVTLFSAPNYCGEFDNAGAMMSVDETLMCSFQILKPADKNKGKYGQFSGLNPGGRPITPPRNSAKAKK
In the case of `COCCN1C=C2C(=O)C(C)(OC(=O)C3CCCC3)C(=O)C=C2C=C1c1ccsc1` (stereo not drawn), the inhibition was 16.6% (active).

`CN(C)c1nc(N)nc(CSc2nnnn2-c2cccc3ccccc23)n1`: the inhibition is -1.14% (inactive). For `O=C(C1=C[C@H](c2ccc(C(F)(F)F)cc2)C[C@H](OCc2ccc(CO)cc2)O1)N1CCN(Cc2ccccc2)CC1`, the inhibition was 3.55% (inactive). On to `Cc1nnc(SCc2nc3ccccc3nc2C)s1`, for which the inhibition is -2.74% (inactive). Turning to `CCN1CCN(CCNC(=O)c2ccc(/C=C3/Sc4ccccc4N(Cc4cccc(C)c4)C3=O)cc2)CC1`, the inhibition is -16% (inactive). The figure for `COc1cc(/C=C2/SC(=S)N(Cc3ccccc3)C2=O)cc(OC)c1O` is 2.23% (inactive); for `C[C@@]12C(=O)N(c3cccc(Br)c3)C(=O)N1[C@H](c1ccc(Cl)cc1)[C@@H]1C(=O)N(C3CCCCC3)C(=O)[C@@H]12` it is 6.16% (inactive); for `O=C(O)c1n[nH]nc1-c1ccccc1` it is 0.18% (inactive). In the case of `O=c1ccc2c(-c3ccccc3S(=O)(=O)O)c3ccc(O)c(O)c3oc-2c1O`, the inhibition was 5.34% (inactive). With `O=[N+]([O-])c1cccc2ncccc12`, the inhibition was -2.99% (inactive). For `Cc1sc(NC(=O)C2C3CCC(O3)C2C(=O)O)c(C(=O)OC(C)C)c1-c1ccc(Cl)cc1` (stereo not drawn), the inhibition is 9.97% (inactive).

For `COc1cc(C(F)(F)F)c(C(=O)N(C)c2ccc(Cl)cc2)cn1`, the inhibition is 0.28% (inactive). For `CNC(=S)NNC(=O)c1oc2nc(-c3ccccc3)cc(-c3ccco3)c2c1N`, the inhibition is -1.11% (inactive). Consider `Cc1nc(NC(CC(C)C)C(=O)O)c2nc(C)oc2n1` (stereo not drawn), for which the inhibition was -4.44% (inactive). Take `N#Cc1c(N2CCCCC2)nc(N)c2c(N)nc(SCC(=O)O)cc12`: the inhibition was 3.99% (inactive).

Consider `COc1ccc(OC)c(C(=O)c2ccc(C(=O)O)cc2)c1`, for which the inhibition was -5.81% (inactive). Turning to `CN(c1ccccc1)S(=O)(=O)c1ccc(NC(=O)COc2ccccc2)cc1`, the inhibition was 3.34% (inactive). As for `CCOC(=O)Nc1ccc2c(c1)N(C(=O)CN1CCN3CCCC3C1)c1ccccc1CC2` (stereo not drawn), the inhibition is -7% (inactive).

What is called inhibition is the change of the read-out against control, counted positive when it falls.
